Screening results from PubChem.
NOD2 RIPK2 PPI: NOD2-RIPK2 protein interaction inhibition | inhibition, % at 4.98 µM | actives 0.38% (n = 360,000) | CHO BLA complementation NOD2-RIPK2, CCF4 ratio | O43353; in the data active = inhibition above about 21%;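 note: 0% = vehicle only and 100% = reference blocker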
TLR4-MyD88 BLA: blocks binding of human TLR4 to MyD88; O00206+Q99836; HeLa CL3-4 TLR4/MyD88 BLA complementation, FRET ratio; inhibition, % at 8.4 µM; actives 0.18% (n = 200,000); AID 861; in the data active = inhibition above about 25%;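 note: 0% = vehicle and 100% = reference inhibitor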
TLR9-MyD88 inh: blocks human TLR9 binding to MyD88 | AID 504734 | Q9NR96+Q99836 | inhibition, % at 4.98 µM | actives 0.21% (n = 340,000) | CHO BLA complementation TLR9-MyD88, CCF4 FRET ratio;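 active = inhibition above the mean over all tested compounds plus 3 SD, cut at about 21% in these data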;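 note: 0% = DMSO only wells and 100% = clavulanate BLA inhibitor control wells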
Beta2AR agonist: human beta-2 adrenergic receptor agonism by FAP; Am2.2-beta2AR cells, FAP receptor internalization, flow cytometry; response, % (test concentration not listed); P07550; actives 0.43% (n = 340,000); AID 504454;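 active = response above a set limit, near 3 SD of response in nonfluorescent compounds, cut at about 42% in these data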
Exocytosis inh: lytic granule exocytosis inhibition. TALL-104 LAMP-1 surface exposure, flow cytometry; cells stimulated with thapsigargin and PMA. inhibition, % at 10 µM. actives 0.66% (n = 360,000);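 active = inhibition above about 55%, limit read from the data; inconclusive = no clear call, values can overlap the other calls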
ABHD5 PLIN5 PPI: blocks binding of human ABHD5 to perilipin-5; AID 602281; Split G. princeps luciferase complementation, luminescence, 4 h; inhibition, % at 4 µM; actives 0.78% (n = 360,000); Q00G26+Q8WTS1;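 active = inhibition above the mean inhibition across every tested compound plus 3 SD, cut at about 22% in these data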;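 note: 0% = DMSO only wells and the 100% control is not disclosed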
Target sequence (Q00G26 whole entry, looked up): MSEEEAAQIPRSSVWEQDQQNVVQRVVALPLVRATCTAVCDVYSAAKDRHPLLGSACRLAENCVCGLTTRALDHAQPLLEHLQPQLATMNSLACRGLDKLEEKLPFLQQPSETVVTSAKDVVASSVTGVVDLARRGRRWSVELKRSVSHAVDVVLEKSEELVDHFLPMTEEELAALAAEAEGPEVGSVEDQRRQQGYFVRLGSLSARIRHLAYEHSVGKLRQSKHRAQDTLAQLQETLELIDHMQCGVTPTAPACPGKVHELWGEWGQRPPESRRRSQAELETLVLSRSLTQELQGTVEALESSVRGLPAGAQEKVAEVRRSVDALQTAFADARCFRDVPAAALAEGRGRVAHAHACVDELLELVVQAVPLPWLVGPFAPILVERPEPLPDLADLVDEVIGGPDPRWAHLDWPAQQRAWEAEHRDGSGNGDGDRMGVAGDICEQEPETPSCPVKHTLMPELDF
Target sequence (Q8WTS1 whole entry, looked up): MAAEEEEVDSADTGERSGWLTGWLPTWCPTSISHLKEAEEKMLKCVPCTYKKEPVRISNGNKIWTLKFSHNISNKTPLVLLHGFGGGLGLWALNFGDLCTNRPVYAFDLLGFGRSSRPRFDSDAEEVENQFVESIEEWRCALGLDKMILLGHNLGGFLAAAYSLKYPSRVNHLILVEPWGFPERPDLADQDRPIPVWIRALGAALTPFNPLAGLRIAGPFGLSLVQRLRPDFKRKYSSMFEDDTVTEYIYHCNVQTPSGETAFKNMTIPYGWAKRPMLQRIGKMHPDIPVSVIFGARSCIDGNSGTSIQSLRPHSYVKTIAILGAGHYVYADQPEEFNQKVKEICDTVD
ABHD5 PLIN5 conf: confirmation of human ABHD5-PLIN5 interaction inhibitors | inhibition, % at 4 µM | shares compounds with ABHD5 PLIN5 PPI | biochemical ABHD5-PLIN5 interaction, luminescence | actives 67% (n = 2,200); in the data active = inhibition above about 23%;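 note: 0% = DMSO vehicle wells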
HNF4 split-luc: active in HNF4 split-luciferase counter-screen for ABHD5-PLIN5 inhibitors | HNF4 dimerization, luminescence, biochemical | AID 651674 | actives 77% (n = 2,200) | inhibition, % at 4 µM | shares compounds with ABHD5 PLIN5 PPI;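 active = mean inhibition across replicate wells exceeding the computed hit threshold, cut at about 13% in these data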;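 note: light from luciferase halves that rejoin when HNF4 fusion proteins dimerize; 0% = DMSO only wells and the 100% control is not given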
Active calls of the source: *. Hits are enriched below; roughly 2% of the tested compounds scored in any of these assays.

What do the screens show for `CCOC(=O)c1cc2c(=O)n3ccccc3nc2n(C(C)C)c1=NC(=O)c1ccco1`?
NOD2 RIPK2 PPI: -29; TLR4-MyD88 BLA: 8; TLR9-MyD88 inh: -12; Beta2AR agonist: 1; Exocytosis inh: -7; ABHD5 PLIN5 PPI: 41*; ABHD5 PLIN5 conf: 14; HNF4 split-luc: 24*

How did COc1cc2c(cc1NC(=O)CC1SC(N3CCCC3)=NC1=O)oc1ccccc12 (configuration not stated) do in these assays?
NOD2 RIPK2 PPI: 11; TLR4-MyD88 BLA: -2; TLR9-MyD88 inh: 3; Beta2AR agonist: 5; Exocytosis inh: 0; ABHD5 PLIN5 PPI: 29*; ABHD5 PLIN5 conf: 16; HNF4 split-luc: 10

Results for CC1=C(SCc2ccccc2)C(=O)c2ccccc2C1=O ?
NOD2 RIPK2 PPI: 12; TLR9-MyD88 inh: -1; Beta2AR agonist: 5; Exocytosis inh: 1; ABHD5 PLIN5 PPI: -10

How did COC(=O)c1sc(N)nc1CCNC(=O)OC(C)(C)C do in these assays?
NOD2 RIPK2 PPI: -27; Exocytosis inh: 1; ABHD5 PLIN5 PPI: 8

What do the screens show for `Cc1ccc(-n2c(=O)cc(N3CC(C)OC(C)C3)[nH]c2=O)cc1` (configuration not stated)?
NOD2 RIPK2 PPI: 1; TLR4-MyD88 BLA: -4; TLR9-MyD88 inh: -8; Beta2AR agonist: -4; Exocytosis inh: 0; ABHD5 PLIN5 PPI: 19

How did CC1=C(C)CS(=O)N(c2ccc(S(N)(=O)=O)cc2)C1 (configuration not stated) do in these assays?
NOD2 RIPK2 PPI: 4; TLR4-MyD88 BLA: -3; TLR9-MyD88 inh: 0; Beta2AR agonist: 7; Exocytosis inh: 15; ABHD5 PLIN5 PPI: 34*; ABHD5 PLIN5 conf: 66*; HNF4 split-luc: 89*

What do the screens show for `CC(=O)Nc1ccc(S(=O)(=O)Oc2cccc(/C=C3\SC(N)=NC3=O)c2)cc1`?
NOD2 RIPK2 PPI: -3; TLR4-MyD88 BLA: 13; TLR9-MyD88 inh: 3; Beta2AR agonist: 3; Exocytosis inh: -2; ABHD5 PLIN5 PPI: 28*; ABHD5 PLIN5 conf: 35*; HNF4 split-luc: 22*

How did COC1CC(C)C(OC)c2cc(O)cc(c2O)NC(=O)C(C)=CC=CC(C)C(OC(N)=O)C(C)=CC(C)C1OC (configuration not stated) do in these assays?
NOD2 RIPK2 PPI: -4; TLR9-MyD88 inh: 8; Beta2AR agonist: 1; Exocytosis inh: -10; ABHD5 PLIN5 PPI: 43*; ABHD5 PLIN5 conf: 52*; HNF4 split-luc: 93*

Results for O=C(COC(=O)/C=C/c1ccc(Cl)cc1)NC1CC1 ?
NOD2 RIPK2 PPI: 6; TLR9-MyD88 inh: -9; Beta2AR agonist: -8; Exocytosis inh: 11; ABHD5 PLIN5 PPI: -14

What do the screens show for `O=CC1=C(c2ccccc2)Oc2ccccc2O1`?
NOD2 RIPK2 PPI: -6; TLR9-MyD88 inh: -7; Beta2AR agonist: 67*; Exocytosis inh: 35; ABHD5 PLIN5 PPI: 30*; ABHD5 PLIN5 conf: 73*; HNF4 split-luc: 31*

How did Cc1ccc(C(=O)/C=C/c2ccc3ncccc3c2)cc1 do in these assays?
NOD2 RIPK2 PPI: 4; TLR9-MyD88 inh: -13; Beta2AR agonist: -3; Exocytosis inh: 40; ABHD5 PLIN5 PPI: 38*; ABHD5 PLIN5 conf: 78*; HNF4 split-luc: 78*

What do the screens show for `CC(NC(=O)/C(C#N)=C/c1ccc(C(=O)O)cc1)c1ccccc1` (configuration not stated)?
NOD2 RIPK2 PPI: -3; TLR9-MyD88 inh: -12; Beta2AR agonist: -1; Exocytosis inh: -2; ABHD5 PLIN5 PPI: 24*; ABHD5 PLIN5 conf: 47*; HNF4 split-luc: 30*

How did CCOC(=O)[C@]12CCC=C1N(Cc1ccc(Cl)cc1Cl)C(=O)[C@H](CC(=O)NCc1cccc(C(F)(F)F)c1)C2 do in these assays?
NOD2 RIPK2 PPI: -2; Exocytosis inh: 34; ABHD5 PLIN5 PPI: 25*; ABHD5 PLIN5 conf: 21; HNF4 split-luc: 1

What do the screens show for `CC(Oc1ccc(Br)cc1)C(=O)N1CCC(C(N)=O)CC1` (configuration not stated)?
NOD2 RIPK2 PPI: 2; TLR4-MyD88 BLA: 12; TLR9-MyD88 inh: 6; Beta2AR agonist: 1; Exocytosis inh: 1; ABHD5 PLIN5 PPI: 45*; ABHD5 PLIN5 conf: 10; HNF4 split-luc: 7

What do the screens show for `Cc1ccc(C(C)C)cc1OCC(=O)N1CCN(C(=O)c2ccco2)CC1`?
NOD2 RIPK2 PPI: -3; TLR9-MyD88 inh: 0; Beta2AR agonist: -3; Exocytosis inh: -3; ABHD5 PLIN5 PPI: 24*; ABHD5 PLIN5 conf: 3; HNF4 split-luc: -2

How did COc1ccc([C@H]2C(C(=O)O)=C[C@@H](C(C)(C)C)N2S(=O)(=O)c2ccc(C)cc2)cc1OC do in these assays?
NOD2 RIPK2 PPI: -8; TLR9-MyD88 inh: -1; Beta2AR agonist: 7; Exocytosis inh: -4; ABHD5 PLIN5 PPI: -2

What do the screens show for `CCC1C/C(=C\c2cccnc2)C(=O)/C(=C/c2cccnc2)C1` (configuration not stated)?
NOD2 RIPK2 PPI: 11; TLR4-MyD88 BLA: -13; TLR9-MyD88 inh: 8; Beta2AR agonist: 12; Exocytosis inh: -2; ABHD5 PLIN5 PPI: 91*; ABHD5 PLIN5 conf: 102*; HNF4 split-luc: 100*

What do the screens show for `COc1ccccc1S(=O)(=O)c1ccccc1[N+](=O)[O-]`?
NOD2 RIPK2 PPI: -9; TLR4-MyD88 BLA: 8; TLR9-MyD88 inh: -3; Beta2AR agonist: -8; Exocytosis inh: -4; ABHD5 PLIN5 PPI: -2

What do the screens show for `COc1ccc(NC(=O)C(c2ccccc2)n2c(=O)c(-c3ccco3)nc3ccccc32)cc1` (configuration not stated)?
NOD2 RIPK2 PPI: -8; Exocytosis inh: 1; ABHD5 PLIN5 PPI: 23*; ABHD5 PLIN5 conf: 33*; HNF4 split-luc: 11

What do the screens show for `COc1ccc(C(CCN2CCOCC2)c2c(OC)cc(OC)c3c(-c4ccccc4)cc(=O)oc23)cc1` (configuration not stated)?
NOD2 RIPK2 PPI: 4; TLR9-MyD88 inh: 2; Beta2AR agonist: 8; Exocytosis inh: 54; ABHD5 PLIN5 PPI: 25*; ABHD5 PLIN5 conf: 11; HNF4 split-luc: 8

Results for O=c1[nH]c(NNC(=S)NCc2ccccc2)nc2c1C1(CCCCC1)Cc1ccccc1-2 ?
NOD2 RIPK2 PPI: 0; TLR4-MyD88 BLA: 0; TLR9-MyD88 inh: 4; Beta2AR agonist: 5; Exocytosis inh: 4; ABHD5 PLIN5 PPI: -10

What do the screens show for `COc1cc(/C=C2\C=CC(=O)O2)cc(OC)c1`?
NOD2 RIPK2 PPI: -9; TLR9-MyD88 inh: 4; Beta2AR agonist: 5; Exocytosis inh: 12; ABHD5 PLIN5 PPI: 12

How did CCC1=Nc2cc(C(=O)NCCN3CCOCC3)ccc2Sc2ccccc21 do in these assays?
NOD2 RIPK2 PPI: 1; TLR9-MyD88 inh: 7; Beta2AR agonist: -2; Exocytosis inh: -8; ABHD5 PLIN5 PPI: 8
